This note sets out measurements from the supplement of paper PMC8866396.

“And” between values parts separate entries of the source, which are not always exact repeats. Equal entries are not always repeated. Structures can show the parent of a compound that is named as a salt. ± gives the standard deviation of the averaged measurements.

In one test the test system is IL-6-GFP PC-9GR. In words: cell viability (CCK-8 OD) relative to DMSO control (fraction of control); higher = more viable cells. Conditions: compound concentration: 10 uM; treatment time: 48 h. In short, it runs like this: (§1)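 In 96-well plates, 3000 cells/well of PC-9 or PC-9GR lung cancer cells with lentiviral IL-6-GFP overexpression received each compound of a purchased 510-compound library at a final 10 μM for 48 h. Viability, measured by CCK-8 absorbance, is each well's optical density relative to the vehicle control well. Data come from two independent replicates.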

For the next test, the system named is IL-6-GFP PC-9. The description is as above. To be noted: compound concentration: 10 uM; treatment time: 48 h. In a few lines: as §1

As for `N#CCC(C1CCCC1)n1cc(-c2ncnc3[nH]ccc23)cn1` (configuration not stated), the cell viability in the test on IL-6-GFP PC-9GR was 1.08 and 1.17; with IL-6-GFP PC-9 it was 1.11 and 0.753.

With `COc1cc2c(cc1OC)C1CC(OC(=O)C(N)C(C)C)C(CC(C)C)CN1CC2.Cc1ccc(S(=O)(=O)O)cc1.Cc1ccc(S(=O)(=O)O)cc1` (configuration not stated) [Valbenazine tosylate], the cell viability with IL-6-GFP PC-9GR came out at 0.833 ± 0.14; with IL-6-GFP PC-9, 1.01 ± 0.084.

Take `COC1CC2CCC(C)C(O)(O2)C(=O)C(=O)N2CCCCC2C(=O)OC(C(C)CC2CCC(OC(=O)C(C)(CO)CO)C(OC)C2)CC(=O)C(C)/C=C(\C)C(O)C(OC)C(=O)C(C)CC(C)/C=C/C=C/C=C/1C` (configuration not stated): the cell viability in the test on IL-6-GFP PC-9GR came to 0.524 ± 0.54; with IL-6-GFP PC-9, 0.698 ± 0.12.

For `CS(=O)(=O)n1cc2c(n1)CN(C1COC(c3cc(F)ccc3F)C(N)C1)C2` (configuration not stated) [Omarigliptin (MK-3102)], the cell viability was 0.931 ± 0.14 in the test on IL-6-GFP PC-9GR and 1.02 ± 0.25 in the test on IL-6-GFP PC-9.

Turning to `O=C(CCCc1ccccc1)[O][Na]` [Sodium Phenylbutyrate], the values for the cell viability in the test on IL-6-GFP PC-9GR and with IL-6-GFP PC-9 were 0.51 ± 0.067 and 0.0369 ± 0.035, respectively.

Turning to `Cl.Nc1ccn(C2OC(CO)C(O)C2(F)F)c(=O)n1` (configuration not stated) [Gemcitabine HCl], the cell viability worked out at 0.596 ± 0.012 in the test with IL-6-GFP PC-9GR and 0.566 ± 0.046 with IL-6-GFP PC-9.

Consider `O=c1ccc2cc3ccoc3cc2o1` [Psoralen], for which the values for the cell viability with IL-6-GFP PC-9GR and in the test on IL-6-GFP PC-9 were 0.808 ± 0.11 and 1.13 ± 0.057, respectively.

Turning to `COc1ccc2c(c1)c(CC(=O)O)c(C)n2C(=O)c1ccc(Cl)cc1` [Indomethacin], the cell viability amounted to 0.478 ± 0.33 with IL-6-GFP PC-9GR and 1.03 ± 0.027 in the test on IL-6-GFP PC-9.

For the compound `CCS(=O)(=O)O.COC(=O)c1ccc2c(c1)NC(=O)/C2=C(\Nc1ccc(N(C)C(=O)CN2CCN(C)CC2)cc1)c1ccccc1` [Nintedanib Ethanesulfonate Salt], the cell viability in the test on IL-6-GFP PC-9GR came to 0.8 ± 0.075; in the test on IL-6-GFP PC-9, 0.782 ± 0.023.

Regarding `NCCNc1ccc(NCCN)c2c1C(=O)c1ccncc1C2=O.O=C(O)/C=C\C(=O)O.O=C(O)/C=C\C(=O)O` [Pixantrone Maleate], the cell viability came to 0.168 ± 0.39 in the test on IL-6-GFP PC-9GR and 0.3518 ± 0.00067 with IL-6-GFP PC-9.

For `OCC1OC(OCC2OC(O)C(O)C(OC3OC(CO)C(O)C(OC4OC(CO)C(O)C(OC5OC(COC6OC(CO)C(O)C(O)C6O)C(O)C(OC6OC(CO)C(O)C(O)C6O)C5O)C4O)C3O)C2O)C(O)C(O)C1O` (configuration not stated) [Lentinan], the cell viability with IL-6-GFP PC-9GR was found to be 0.121 ± 0.32; with IL-6-GFP PC-9, 1.276 ± 0.0043.

As to `CC12CCC(CC1=O)C2(C)C` (configuration not stated) [Camphor], the cell viability in the test with IL-6-GFP PC-9GR amounted to 1.24 ± 0.3; in the test with IL-6-GFP PC-9 it was 0.786 ± 0.061.

On to `CNC(=O)C(NC(=O)C(CC(C)C)C(O)C(=O)NO)C(C)(C)C` (configuration not stated) [Marimastat (BB-2516)], for which the cell viability came out at 0.915 ± 0.038 in the test on IL-6-GFP PC-9GR and 1.14 ± 0.19 in the test on IL-6-GFP PC-9.

On to `CC(C(=O)O)c1ccc(C(=O)c2ccccc2)s1` (configuration not stated) [Tiaprofenic acid], for which the cell viability in the test with IL-6-GFP PC-9GR is 0.905 ± 0.037; in the test on IL-6-GFP PC-9, 1.04 ± 0.17.

For `Cc1coc2c1C(=O)C(=O)c1c-2ccc2c(C)cccc12` [Tanshinone I], the cell viability is 1.32 ± 0.097 with IL-6-GFP PC-9GR and 1.51 ± 0.29 in the test on IL-6-GFP PC-9.

`Cc1c(C(=O)Nc2ccc(N3CC(C)OC(C)C3)nc2)cccc1-c1ccc(OC(F)(F)F)cc1` (configuration not stated) [Sonidegib (Erismodegib, NVP-LDE225)]: the cell viability in the test with IL-6-GFP PC-9GR was 1.05 ± 0.049; in the test on IL-6-GFP PC-9 it was 1.0769 ± 0.001.

Regarding `CCN(CC)Cc1cc(Nc2ccnc3cc(Cl)ccc23)ccc1O.Cl.Cl.O.O` [Amodiaquine dihydrochloride dihydrate], the figures for the cell viability with IL-6-GFP PC-9GR and in the test with IL-6-GFP PC-9 were 1.05 ± 0.011 and 0.756 ± 0.039, respectively.

As to `CC#CC(=O)N1CCCC1c1nc(-c2ccc(C(=O)Nc3ccccn3)cc2)c2c(N)nccn12` (configuration not stated) [Acalabrutinib (ACP-196)], the figures for the cell viability in the test with IL-6-GFP PC-9GR and with IL-6-GFP PC-9 were 1.04 ± 0.36 and 0.78 ± 0.084, respectively.

As for `CC/C(=C(/CC)c1ccc(O)cc1)c1ccc(O)cc1` [Diethylstilbestrol], the cell viability came to 1.13 ± 0.038 in the test on IL-6-GFP PC-9GR and 1.18 ± 0.19 with IL-6-GFP PC-9.

As for `Cc1cccn2c(=O)c(-c3nnn[n-]3)cnc12.[K+]` [Pemirolast potassium], the figures for the cell viability in the test with IL-6-GFP PC-9GR and in the test with IL-6-GFP PC-9 were 1.24 ± 0.25 and 1.23 ± 0.31, respectively.

For the compound `CC(=O)OCC(=O)C1(O)CCC2C3CCC4=CC(=O)CCC4(C)C3C(=O)CC21C` (configuration not stated) [Cortisone acetate], the cell viability with IL-6-GFP PC-9GR was determined as 1.29 ± 0.26; in the test on IL-6-GFP PC-9 it was 1.12 ± 0.1.

With `CC1=C(CC(=O)O)c2cc(F)ccc2/C1=C\c1ccc(S(C)=O)cc1` (configuration not stated) [Sulindac], the cell viability in the test with IL-6-GFP PC-9GR turned out to be 1.12 ± 0.075; in the test with IL-6-GFP PC-9 it was 0.821 ± 0.32.

As to `CC(=O)Oc1ccccc1C(=O)O` [Aspirin], the cell viability is 1.05 ± 0.027 with IL-6-GFP PC-9GR and 1.23 ± 0.12 in the test with IL-6-GFP PC-9.

`Cc1coc2c1C(=O)C(=O)c1c-2ccc2c1CCCC2(C)C` [Tanshinone IIA]: the cell viability in the test on IL-6-GFP PC-9GR worked out at 1.37 ± 0.095; with IL-6-GFP PC-9, 0.705 ± 0.19.

On to `CCCCCOC(=O)Nc1nc(=O)n(C2OC(C)C(O)C2O)cc1F` (configuration not stated) [Capecitabine], for which the results for the cell viability with IL-6-GFP PC-9GR and in the test on IL-6-GFP PC-9 were 0.655 ± 0.029 and 0.459 ± 0.015, respectively.

For the compound `COc1cccc2c1C(=O)c1c(O)c3c(c(O)c1C2=O)CC(O)(C(=O)CO)CC3OC1CC(N)C(O)C(C)O1.Cl` (configuration not stated) [Epirubicin HCl], the figures for the cell viability with IL-6-GFP PC-9GR and in the test on IL-6-GFP PC-9 were 0.141 ± 0.14 and 0.1407 ± 0.00071, respectively.

Turning to `Nc1nc(CC(=O)Nc2ccc(CCNCC(O)c3ccccc3)cc2)cs1` (configuration not stated) [Mirabegron], the cell viability with IL-6-GFP PC-9GR came out at 1.09 ± 0.19; in the test with IL-6-GFP PC-9, 0.791 ± 0.035.

For `COC(=O)/C=C/C(=O)OC` [Dimethyl Fumarate], the cell viability amounted to 1.13 ± 0.16 in the test on IL-6-GFP PC-9GR and 1.33 ± 0.26 with IL-6-GFP PC-9.

`COc1cc(CNC(=O)CCCC/C=C\C(C)C)ccc1O` [Zucapsaicin]: the figures for the cell viability with IL-6-GFP PC-9GR and with IL-6-GFP PC-9 were 0.332 ± 0.62 and 1.22 ± 0.092, respectively.

On to `O=C(c1ccc(OCCN2CCCCC2)cc1)c1c(-c2ccc(O)cc2)sc2cc(O)ccc12` [Raloxifene], for which the figures for the cell viability in the test with IL-6-GFP PC-9GR and in the test on IL-6-GFP PC-9 were 0.849 ± 0.1 and 1.08 ± 0.11, respectively.

Turning to `O=C(O)COC(=O)Cc1ccccc1Nc1c(Cl)cccc1Cl` [Aceclofenac], the cell viability in the test on IL-6-GFP PC-9GR worked out at 1.29 ± 0.4; in the test with IL-6-GFP PC-9, 1.1 ± 0.052.
